Source: PubChem BioAssay AID1159580 (chemical genetic matrix, 2015)
Where “and” joins values, the source holds several entries; their conditions need not be identical. Identical values can stand only once. Hit rate of the full screen: of about 5,500 compounds, about 2,000 (36%) were called active. Another 18% or so got no clear call; they are omitted. No stated cut-off is given here; in the data, active means normalized growth mostly below about 0.91 (no sharp cut-off); inconclusive means no clear call, values can overlap the other calls; inactive means mostly above about 0.92. This is one part of the list.

Test: chemical genetic growth profiling, strain panel (AID 1159580);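 further: tested at 20 µM; growth read once vehicle control cultures reached saturation at 30 °C; 1 = growth at the plate median or of vehicle wells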
Details: S. cerevisiae deletion strains, growth OD

Measured: normalized growth

N[C@@H](Cc1ccc(N(CCCl)CCCl)cc1)C(=O)O
inactive: locus YAL013W, strain DEP1, stronger effect = lower value 0.988 | locus YAL021C, strain ccr4, stronger effect = lower value 0.985 | locus YAL026C, strain drs2, stronger effect = lower value 0.997 | locus YAL030W, strain snc1, stronger effect = lower value 0.991 | locus YBL061C, strain skt5, stronger effect = lower value 0.987 | locus YBR009C, strain hhf1, stronger effect = lower value 0.985 | locus YBR021W, strain FUR4, stronger effect = lower value 1.05 | locus YBR023C, strain chs3, stronger effect = lower value 0.978 | locus YBR171W, strain sec66, stronger effect = lower value 0.98 | locus YBR229C, strain ROT2, stronger effect = lower value 0.947 | locus YBR231C, strain swc5, stronger effect = lower value 0.994 | locus YBR279W, strain paf1, stronger effect = lower value 0.988 | locus YCL011C, strain gbp2, stronger effect = lower value 0.971 | locus YCL016C, strain dcc1, stronger effect = lower value 0.968 | locus YCL029C, strain bik1, stronger effect = lower value 0.972 | locus YCL061C, strain MRC1, stronger effect = lower value 0.972 | locus YCL069W, strain vba3, stronger effect = lower value 0.984 | locus YCR088W, strain abp1, stronger effect = lower value 0.986 | locus YDL005C, strain med2, stronger effect = lower value 0.995 | locus YDL035C, strain GPR1, stronger effect = lower value 0.986 | locus YDL040C, strain nat1, stronger effect = lower value 0.985 | locus YDL074C, strain BRE1, stronger effect = lower value 0.977 | locus YDL101C, strain DUN1, stronger effect = lower value 0.972 | locus YDL134C, strain PPH21, stronger effect = lower value 0.987 | locus YDL192W, strain arf1, stronger effect = lower value 0.973 | locus YDR001C, strain nth1, stronger effect = lower value 0.978 | locus YDR069C, strain doa4, stronger effect = lower value 0.996 | locus YDR101C, strain arx1, stronger effect = lower value 0.983 | locus YDR137W, strain rgp1, stronger effect = lower value 0.964 | locus YDR150W, strain NUM1, stronger effect = lower value 0.974 | locus YDR159W, strain sac3, stronger effect = lower value 1.01 | locus YDR162C, strain NBP2, stronger effect = lower value 0.974 | locus YDR195W, strain ref2 0.975 | locus YDR297W, strain sur2, stronger effect = lower value 0.998 | locus YDR318W, strain mcm21, stronger effect = lower value 0.984 | locus YDR334W, strain swr1, stronger effect = lower value 0.966 | locus YDR335W, strain msn5, stronger effect = lower value 0.995 | locus YDR388W, stronger effect = lower value 0.984 | locus YDR392W, strain spt3, stronger effect = lower value 0.879 | locus YDR502C, strain sam2, stronger effect = lower value 0.971 | locus YEL003W, strain gim4, stronger effect = lower value 0.996 | locus YEL037C, strain rad23, stronger effect = lower value 0.973 | locus YEL061C, strain CIN8 (second series), stronger effect = lower value 0.978 | locus YEL061C, strain CIN8, stronger effect = lower value 0.982 | locus YER015W, strain faa2, stronger effect = lower value 0.995 | locus YER016W, strain bim1, stronger effect = lower value 1 | locus YER110C, stronger effect = lower value 0.977 | locus YER111C, strain swi4, stronger effect = lower value 0.967 | locus YER155C, strain BEM2 (second series), stronger effect = lower value 0.991 | locus YER155C, strain BEM2, stronger effect = lower value 0.979 | locus YER167W, strain BCK2, stronger effect = lower value 0.982 | locus YFR010W, strain ubp6, stronger effect = lower value 0.985 | locus YGL078C, strain dbp3, stronger effect = lower value 0.986 | locus YGL086W, strain mad1, stronger effect = lower value 0.983 | locus YGL167C, strain pmr1, stronger effect = lower value 0.987 | locus YGL173C, strain kem1, stronger effect = lower value 0.994 | locus YGL227W, strain vid30, stronger effect = lower value 0.995 | locus YGL240W, strain doc1, stronger effect = lower value 1.02 | locus YGL248W, strain PDE1, stronger effect = lower value 0.972 | locus YGL253W, strain hxk2, stronger effect = lower value 0.982 | locus YGR078C, strain PAC10, stronger effect = lower value 0.986 | locus YGR135W, strain pre9, stronger effect = lower value 0.962 | locus YGR229C, strain SMI1, stronger effect = lower value 0.974 | locus YGR252W, strain gcn5, stronger effect = lower value 1.02 | locus YHR013C, strain ard1, stronger effect = lower value 0.932 | locus YHR027C, strain rpn1, stronger effect = lower value 0.983 | locus YHR030C, strain SLT2, stronger effect = lower value 0.989 and 1.02 | locus YHR079C, strain IRE1 (second series), stronger effect = lower value 0.982 | locus YHR079C, strain IRE1, stronger effect = lower value 1.03 | locus YHR094C, strain hxt1, stronger effect = lower value 0.971 | locus YHR129C, strain ARP1, stronger effect = lower value 0.998 | locus YHR142W, strain chs7, stronger effect = lower value 0.941 | locus YHR200W, strain rpn10, stronger effect = lower value 0.97 | locus YIL066C, strain RNR3, stronger effect = lower value 0.983 | locus YIL073C, strain SPO22, stronger effect = lower value 0.963 | locus YIL125W, strain kgd1, stronger effect = lower value 0.979 | locus YIR030C, strain dcg1, stronger effect = lower value 0.981 | locus YJL092W, strain hpr5, stronger effect = lower value 0.979 | locus YJL095W, strain BCK1 (second series), stronger effect = lower value 0.984 | locus YJL095W, strain BCK1, stronger effect = lower value 1 and 1.02 | locus YJL115W, strain asf1, stronger effect = lower value 0.981 | locus YJL129C, strain trk1, stronger effect = lower value 0.969 | locus YJL134W, strain LCB3, stronger effect = lower value 0.981 | locus YJL154C, strain vps35, stronger effect = lower value 0.978 | locus YJL164C, strain tpk1, stronger effect = lower value 0.949 | locus YJL166W, strain qcr8, stronger effect = lower value 0.952 | locus YJL168C, strain set2, stronger effect = lower value 0.981 | locus YJL187C, strain SWE1 (second series), stronger effect = lower value 0.98 | locus YJL187C, strain SWE1, stronger effect = lower value 0.984 | locus YJR043C, strain POL32, stronger effect = lower value 0.989 | locus YJR066W, strain TOR1, stronger effect = lower value 0.959
